Experimental findings from PubChem BioAssay (EPA / NIEHS) are described below.

The nature of assay [1]: ATG_NFI_CIS: Attagene CIS-FACTORIAL HepG2 Assay for human Nuclear Factor I (NFI) (AID 2282989). The conditions noted are these: HepG2 cis-regulatory reporter, NFI response element transcription; actives raise or lower the signal. The method in brief: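 Reporter transcription driven by endogenous transcription factors in HepG2 cells; 24 h treatment. Quantitation by labelled RT-PCR fragments on capillary electrophoresis, gain- or loss-of-signal relative to DMSO.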

The target of assay [2] is Myc proto-oncogene protein (Homo sapiens) (UniProt P01106). Put plainly: ATG_Myc_CIS: Attagene CIS-FACTORIAL HepG2 Assay for human Myelocytomatosis (Myc) Proto-Oncogene Transcription Factor (AID 2282990). The conditions noted are these: HepG2, Attagene cis-reporter transcription factor activity; actives raise or lower the signal. The method in brief:
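Cells of the HepG2 human liver line bear multiple cis-driven reporter transcription units. Reporter mRNA after 24 h exposure is reverse-transcribed, amplified, labelled and resolved by capillary electrophoresis, with gain- or loss-of-signal fitting relative to DMSO.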

Assay [3] can be described thus: ATG_NF_kB_CIS: Attagene CIS-FACTORIAL HepG2 Assay for human Nuclear Factor Kappa B (NF-kB) (AID 2282991). Particulars: HepG2 Attagene cis-factorial NF-kB reporter mRNA; actives raise or lower the signal. In short, it runs like this:
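HepG2, transient multi-reporter transfection, cis promoter elements (endogenous TFs). 24 h exposure. Total RNA → RT → PCR → 6-FAM label → HpaI → CE. Gain/loss vs DMSO.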

Assay [4] is described as follows: ATG_NRF2_ARE_CIS: Attagene CIS-FACTORIAL HepG2 Assay for human Nuclear Factor Erythroid 2 Related Factor 2 (NFR2) response to Antioxidant Response Elements (ARE) (AID 2282992).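 On AC50: reporter mRNA level measured by RT-PCR and capillary electrophoresis fluorescence.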 The conditions noted are these: HepG2 Attagene ARE/NRF2 reporter, transcription factor activity; actives raise or lower the signal. The method in brief: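 Transient MRTU transfection of HepG2; 24 h compound exposure; TriZol RNA, RT with oligo(dT), PCR, 6-FAM primer extension, HpaI cut, CE. Bidirectional fit vs DMSO.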

A short description of assay [5]: ATG_Oct_MLP_CIS: Attagene CIS-FACTORIAL HepG2 Assay for human Octamer-Binding Transcription Factor (Oct) (AID 2282993). The conditions noted are these: HepG2 Attagene cis-factorial Oct reporter, mRNA; actives raise or lower the signal. In short, it runs like this:
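Transfected HepG2 cells, 24 h treatment. Reporter mRNA quantified by RT-PCR–capillary electrophoresis; bidirectional fitting against DMSO.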

The target in assay [6] is Cellular tumor antigen p53 (Homo sapiens) (UniProt P04637). Briefly: ATG_p53_CIS: Attagene CIS-FACTORIAL HepG2 Assay for human p53 Transcription Factor (AID 2282994). Particulars: HepG2 p53 cis-element reporter, Attagene mRNA; actives raise or lower the signal. The method in brief:
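HepG2, transient MRTU transfection (cis promoter elements, endogenous TFs); 24 h dosing; RNA isolation, RT-PCR, 6-FAM primer extension, HpaI digest, CE fluorescence; bidirectional fit vs DMSO.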

Assay [7] concerns the target human Peroxisome Proliferator-activated Receptor delta (PPARd), PPARD (gene 5467) (UniProt Q03181). Put plainly: ATG_PPARd_TRANS: Attagene TRANS-FACTORIAL HepG2 Assay for human Peroxisome Proliferator-activated Receptor delta (PPARd) (AID 2283002; active means hit-call score of the fitted dose curve at least 0.9, where 1 is the maximum). The method in brief: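 Cell-based TRANS reporter: HepG2, transient MRTU transfection, 24 h exposure. Readout = reporter mRNA (RT-PCR/CE, 6-FAM). Gain-of-signal fit vs DMSO control.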

In assay [8] the target is human Retinoic Acid Receptor beta (RARb), RARB (gene 5915) (UniProt P10826). Put plainly: ATG_RARb_TRANS: Attagene TRANS-FACTORIAL HepG2 Assay for human Retinoic Acid Receptor beta (AID 2283004; active means hit-call score of the fitted dose curve at least 0.9, where 1 is the maximum). The method in brief: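 HepG2 cells were transiently transfected with GAL4-UAS reporter units that report activity of exogenous chimeric NR-Gal4 proteins, then exposed to compound for 24 h. Reporter mRNA was quantified by RT-PCR with capillary electrophoresis fluorescence, as gain of signal over DMSO.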

Assay [9] addresses Retinoic acid receptor alpha (Homo sapiens) (UniProt P10276). Briefly: ATG_RARa_TRANS: Attagene TRANS-FACTORIAL HepG2 Assay for human Retinoic Acid Receptor alpha (RARa) (AID 2283005; active means hit-call score of the fitted dose curve at least 0.9, where 1 is the maximum). In short, it runs like this: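 Reporter transcripts, measured by RT-PCR with fluorescent labeling and capillary electrophoresis after 24 h dosing, reflect activity of an exogenous human RARa–GAL4 fusion in transiently transfected HepG2. Fitted for increase relative to DMSO.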

The target in assay [10] is Peroxisome proliferator-activated receptor gamma (Homo sapiens) (UniProt P37231). Briefly: ATG_PPARg_TRANS: Attagene TRANS-FACTORIAL HepG2 Assay for human Peroxisome Proliferator-activated Receptor-gamma (PPARg) (AID 2283007; active means hit-call score of the fitted dose curve at least 0.9, where 1 is the maximum). In short, it runs like this: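 Multiplexed reporter transcription units in HepG2, 24 h dosing, reporter transcripts quantified by fluorescent RT-PCR and capillary electrophoresis. Increase over DMSO scored.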

In assay [11] the target is Nuclear receptor subfamily 1 group I member 2 (Homo sapiens) (UniProt O75469). Briefly: ATG_PXR_TRANS: Attagene TRANS-FACTORIAL HepG2 Assay for human Pregnane X Receptor (PXR) (AID 2283008; active means hit-call score of the fitted dose curve at least 0.9, where 1 is the maximum). The method in brief:
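Read-out is fluorescence of labelled reporter cDNA fragments separated by capillary electrophoresis after RT-PCR and HpaI digestion. Source: HepG2 cells carrying PXR-GAL4/UAS reporter constructs, treated 24 h; activity fitted upward relative to DMSO.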

The target of assay [12] is human Retinoic Acid Receptor gamma (RARg), RARG (gene 5916) (UniProt P13631). Put plainly: ATG_RARg_TRANS: Attagene TRANS-FACTORIAL HepG2 Assay for human Retinoic Acid Receptor gamma (RARg) (AID 2283009; active means hit-call score of the fitted dose curve at least 0.9, where 1 is the maximum). The method in brief:
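HepG2, RARg-GAL4 TRANS system, 24 h exposure; reporter mRNA by RT-PCR + CE fluorescence; increase over DMSO.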

In assay [13] the target is human Peroxisome Proliferator-activated Receptor alpha (PPARa), PPARA (gene 5465) (UniProt Q07869). Briefly: ATG_PPARa_TRANS: Attagene TRANS-FACTORIAL HepG2 Assay for human Peroxisome Proliferator-activated Receptor alpha (PPARa) (AID 2283001; active means hit-call score of the fitted dose curve at least 0.9, where 1 is the maximum;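 on AC50: potency for gain of reporter signal over DMSO so agonist or activator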). In short, it runs like this: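 Reporter transcripts from GAL4-UAS units in transfected HepG2 were quantified 24 h after dosing. Detection used reverse transcription, PCR, fluorescent primer extension and capillary electrophoresis, with DMSO as baseline.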

Assay [14] addresses human RAR-related Orphan Receptor beta (RORb), RORB (gene 6096) (UniProt Q92753). Put plainly: ATG_RORb_TRANS: Attagene TRANS-FACTORIAL HepG2 Assay for human RAR-related Orphan Receptor beta (RORb) (AID 2283010; active means hit-call score of the fitted dose curve at least 0.9, where 1 is the maximum). The method in brief: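 In this TRANS-format test, human HepG2 cells express chimeric NR-Gal4 fusion proteins driving GAL4-UAS reporters. After 24 h dosing, reporter transcripts are measured by fluorescent RT-PCR/capillary electrophoresis, with DMSO as negative control.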

Inconclusive results are not listed. Calls of active or inactive are those of the source. How the source made its calls, unless noted: active means hit-call score of the fitted dose curve at least 0.9, where 1 is the maximum; inactive means score below 0.9.

human Retinoic Acid Receptor gamma (RARg), RARG (gene 5916), sequence (P13631 whole entry, looked up, the tested form may be a part): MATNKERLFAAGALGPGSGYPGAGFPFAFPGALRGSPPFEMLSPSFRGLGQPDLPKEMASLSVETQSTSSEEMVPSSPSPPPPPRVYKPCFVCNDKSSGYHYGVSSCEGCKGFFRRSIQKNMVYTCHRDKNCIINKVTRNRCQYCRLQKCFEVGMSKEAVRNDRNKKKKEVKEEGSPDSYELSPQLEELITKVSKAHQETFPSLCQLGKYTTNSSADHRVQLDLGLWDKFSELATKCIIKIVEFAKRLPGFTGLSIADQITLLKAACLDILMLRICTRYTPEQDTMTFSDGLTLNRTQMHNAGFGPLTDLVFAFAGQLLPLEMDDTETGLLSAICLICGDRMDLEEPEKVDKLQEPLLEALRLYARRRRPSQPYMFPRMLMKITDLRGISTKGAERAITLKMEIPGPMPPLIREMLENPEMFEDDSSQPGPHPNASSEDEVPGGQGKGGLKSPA
human Retinoic Acid Receptor beta (RARb), RARB (gene 5915), sequence (P10826 whole entry, looked up, the tested form may be a part): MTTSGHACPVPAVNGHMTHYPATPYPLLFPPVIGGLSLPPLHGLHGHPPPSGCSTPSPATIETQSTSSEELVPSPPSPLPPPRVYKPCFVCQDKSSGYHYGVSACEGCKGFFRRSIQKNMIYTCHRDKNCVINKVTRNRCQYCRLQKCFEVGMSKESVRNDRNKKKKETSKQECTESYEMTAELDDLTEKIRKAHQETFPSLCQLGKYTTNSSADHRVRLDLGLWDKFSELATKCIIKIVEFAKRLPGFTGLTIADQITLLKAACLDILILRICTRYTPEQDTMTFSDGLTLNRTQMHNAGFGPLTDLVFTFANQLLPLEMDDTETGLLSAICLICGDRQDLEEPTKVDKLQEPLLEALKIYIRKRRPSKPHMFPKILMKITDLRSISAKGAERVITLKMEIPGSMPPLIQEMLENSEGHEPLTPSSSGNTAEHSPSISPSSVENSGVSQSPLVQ
Peroxisome proliferator-activated receptor gamma (Homo sapiens), sequence (P37231 whole entry, looked up): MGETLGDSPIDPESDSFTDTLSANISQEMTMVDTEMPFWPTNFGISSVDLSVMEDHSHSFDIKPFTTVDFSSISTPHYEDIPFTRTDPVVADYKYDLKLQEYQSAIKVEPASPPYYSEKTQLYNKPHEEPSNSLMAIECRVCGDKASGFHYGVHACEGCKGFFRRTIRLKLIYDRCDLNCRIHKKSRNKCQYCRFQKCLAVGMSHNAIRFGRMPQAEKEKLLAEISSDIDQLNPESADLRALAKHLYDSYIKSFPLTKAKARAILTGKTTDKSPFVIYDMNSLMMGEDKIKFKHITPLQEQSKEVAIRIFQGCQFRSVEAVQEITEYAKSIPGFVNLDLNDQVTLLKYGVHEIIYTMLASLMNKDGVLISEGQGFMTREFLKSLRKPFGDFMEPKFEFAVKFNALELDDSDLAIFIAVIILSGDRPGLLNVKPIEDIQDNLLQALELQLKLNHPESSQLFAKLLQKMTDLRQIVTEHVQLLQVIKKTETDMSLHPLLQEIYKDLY
human Peroxisome Proliferator-activated Receptor delta (PPARd), PPARD (gene 5467), sequence (Q03181 whole entry, looked up): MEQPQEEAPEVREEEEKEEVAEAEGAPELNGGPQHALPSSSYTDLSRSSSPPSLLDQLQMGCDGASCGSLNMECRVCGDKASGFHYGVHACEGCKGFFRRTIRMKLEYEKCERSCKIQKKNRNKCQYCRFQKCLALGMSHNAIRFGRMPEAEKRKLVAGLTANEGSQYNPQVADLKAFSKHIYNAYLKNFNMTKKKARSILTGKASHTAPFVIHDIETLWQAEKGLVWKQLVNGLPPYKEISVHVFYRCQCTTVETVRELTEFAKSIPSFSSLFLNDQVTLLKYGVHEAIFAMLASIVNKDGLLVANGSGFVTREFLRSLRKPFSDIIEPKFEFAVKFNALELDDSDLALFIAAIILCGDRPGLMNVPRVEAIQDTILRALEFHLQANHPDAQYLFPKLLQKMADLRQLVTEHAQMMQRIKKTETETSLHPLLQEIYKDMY
human Peroxisome Proliferator-activated Receptor alpha (PPARa), PPARA (gene 5465), sequence (Q07869 whole entry, looked up, the tested form may be a part): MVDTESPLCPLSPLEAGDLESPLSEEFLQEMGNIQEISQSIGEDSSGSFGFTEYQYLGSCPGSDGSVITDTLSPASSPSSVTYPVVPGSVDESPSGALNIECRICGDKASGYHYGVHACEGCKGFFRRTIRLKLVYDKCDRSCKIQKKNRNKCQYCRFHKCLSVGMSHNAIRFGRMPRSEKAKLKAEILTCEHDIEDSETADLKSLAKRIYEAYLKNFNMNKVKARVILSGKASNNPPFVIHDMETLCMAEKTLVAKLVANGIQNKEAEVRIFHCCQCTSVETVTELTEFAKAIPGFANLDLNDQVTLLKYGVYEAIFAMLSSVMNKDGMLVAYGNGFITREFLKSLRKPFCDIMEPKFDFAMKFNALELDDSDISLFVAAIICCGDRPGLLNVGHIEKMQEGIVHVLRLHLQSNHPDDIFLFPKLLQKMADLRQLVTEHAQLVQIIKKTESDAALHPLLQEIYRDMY
Retinoic acid receptor alpha (Homo sapiens), sequence (P10276 whole entry, looked up, the tested form may be a part): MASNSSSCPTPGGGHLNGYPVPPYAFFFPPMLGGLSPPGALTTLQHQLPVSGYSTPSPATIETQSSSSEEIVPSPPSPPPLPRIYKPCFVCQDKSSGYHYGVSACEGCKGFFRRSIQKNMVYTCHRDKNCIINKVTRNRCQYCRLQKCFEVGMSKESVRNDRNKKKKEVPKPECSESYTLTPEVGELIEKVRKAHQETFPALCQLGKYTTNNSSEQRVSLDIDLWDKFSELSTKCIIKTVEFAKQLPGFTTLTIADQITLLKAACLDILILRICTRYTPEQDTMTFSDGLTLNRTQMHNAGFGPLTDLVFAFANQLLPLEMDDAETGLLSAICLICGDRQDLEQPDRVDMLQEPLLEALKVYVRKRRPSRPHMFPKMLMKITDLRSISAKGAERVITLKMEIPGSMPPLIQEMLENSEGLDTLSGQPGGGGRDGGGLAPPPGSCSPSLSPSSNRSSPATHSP
Cellular tumor antigen p53 (Homo sapiens), sequence (P04637 whole entry, looked up): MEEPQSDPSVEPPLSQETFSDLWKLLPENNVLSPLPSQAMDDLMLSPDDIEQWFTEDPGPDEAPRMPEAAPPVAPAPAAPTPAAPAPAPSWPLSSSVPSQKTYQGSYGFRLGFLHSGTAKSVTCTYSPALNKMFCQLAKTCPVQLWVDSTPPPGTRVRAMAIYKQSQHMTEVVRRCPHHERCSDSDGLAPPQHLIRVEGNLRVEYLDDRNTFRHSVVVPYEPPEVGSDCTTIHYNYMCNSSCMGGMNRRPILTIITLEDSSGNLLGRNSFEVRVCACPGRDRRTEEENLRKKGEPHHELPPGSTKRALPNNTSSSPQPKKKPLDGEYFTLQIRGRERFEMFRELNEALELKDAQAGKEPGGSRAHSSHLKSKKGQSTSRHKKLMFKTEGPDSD
Myc proto-oncogene protein (Homo sapiens), sequence (P01106 whole entry, looked up): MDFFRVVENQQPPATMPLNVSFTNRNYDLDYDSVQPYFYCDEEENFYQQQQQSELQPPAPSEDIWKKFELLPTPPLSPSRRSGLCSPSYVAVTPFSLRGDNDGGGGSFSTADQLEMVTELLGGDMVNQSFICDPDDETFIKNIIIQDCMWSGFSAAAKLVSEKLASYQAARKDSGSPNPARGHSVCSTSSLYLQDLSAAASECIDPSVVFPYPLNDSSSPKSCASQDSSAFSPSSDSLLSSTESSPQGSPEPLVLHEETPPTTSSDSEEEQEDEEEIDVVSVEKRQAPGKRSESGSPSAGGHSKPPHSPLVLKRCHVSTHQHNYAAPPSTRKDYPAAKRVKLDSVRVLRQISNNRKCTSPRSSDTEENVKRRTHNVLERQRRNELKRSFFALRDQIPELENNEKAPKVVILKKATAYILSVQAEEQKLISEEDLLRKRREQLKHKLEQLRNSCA
Nuclear receptor subfamily 1 group I member 2 (Homo sapiens), sequence (O75469 whole entry, looked up, the tested form may be a part): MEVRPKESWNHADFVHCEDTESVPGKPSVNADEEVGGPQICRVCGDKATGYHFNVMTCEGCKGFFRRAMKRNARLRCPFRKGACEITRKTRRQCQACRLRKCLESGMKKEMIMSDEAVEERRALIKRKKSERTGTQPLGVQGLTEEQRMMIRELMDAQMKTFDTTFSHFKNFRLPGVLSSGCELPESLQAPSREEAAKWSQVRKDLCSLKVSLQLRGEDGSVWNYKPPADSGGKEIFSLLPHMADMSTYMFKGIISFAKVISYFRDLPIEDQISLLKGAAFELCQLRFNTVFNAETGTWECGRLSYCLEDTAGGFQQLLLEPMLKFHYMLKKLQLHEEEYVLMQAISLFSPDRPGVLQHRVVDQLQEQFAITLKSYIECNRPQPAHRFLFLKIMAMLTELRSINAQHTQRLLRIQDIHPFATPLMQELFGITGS
human RAR-related Orphan Receptor beta (RORb), RORB (gene 6096), sequence (Q92753 whole entry, looked up, the tested form may be a part): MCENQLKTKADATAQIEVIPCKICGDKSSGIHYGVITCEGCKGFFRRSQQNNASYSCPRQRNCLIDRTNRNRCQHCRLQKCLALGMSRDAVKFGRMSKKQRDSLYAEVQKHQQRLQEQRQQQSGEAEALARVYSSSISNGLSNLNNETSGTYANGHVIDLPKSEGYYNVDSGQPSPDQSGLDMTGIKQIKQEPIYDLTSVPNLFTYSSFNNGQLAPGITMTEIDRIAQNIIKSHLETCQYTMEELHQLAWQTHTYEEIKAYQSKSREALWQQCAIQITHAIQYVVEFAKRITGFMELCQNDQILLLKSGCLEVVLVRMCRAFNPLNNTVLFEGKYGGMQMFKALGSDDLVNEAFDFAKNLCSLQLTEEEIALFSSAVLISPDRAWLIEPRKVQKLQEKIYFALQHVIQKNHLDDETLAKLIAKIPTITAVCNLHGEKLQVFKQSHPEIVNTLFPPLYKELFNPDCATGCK

As usually defined, the AC50 is the concentration at which the activity in the assay is half-maximal. Turning to `Cc1cc(Cc2cc(C)cc(C(C)(C)C)c2O)c(O)c(C(C)(C)C)c1`, the AC50 is 25.8 µM (active) in assay [1], 136 µM (active) in assay [2], 12.6 µM (active) in [10] and 0.0594 µM (active) in assay [11]. For the same molecule, the call in assay [3], in assay [4], in assay [5], in assay [6], in assay [7] and in assay [8] was inactive. The outcome in assay [9] and in assay [12] was inactive.
Consider `Cc1cncc(C)c1`, for which the molecule was called inactive in [1], in assay [2], in assay [3], in assay [4], in assay [5] and in assay [6]. The outcome in [13], in assay [7], in assay [10] and in [11] was inactive.
In the case of `C=CCOCC(CO)(CO)CO`, the result in [1], in assay [2], in assay [3], in assay [4], in assay [5] and in [6] was inactive. Besides, the call in assay [7], in assay [8], in assay [9], in assay [10] and in assay [12] was inactive. In addition, the AC50 in [11] is 15.1 µM (active).
`CCCCCCC(C)(C)C(=O)O`: the molecule was called inactive in assay [1], in assay [2], in assay [3], in [5], in [6] and in [7]. For the same molecule, the result in assay [9], in assay [11] and in [12] was inactive. In addition, the AC50 in assay [4] was 117 µM (active); in assay [13] it was 18 µM (active); in assay [10], 46.3 µM (active).
With `CCCCc1ccc2ccccc2c1S(=O)(=O)O`, the call in assay [1], in [2], in assay [3], in assay [5], in assay [6] and in assay [13] was inactive. The call in assay [7], in assay [12] and in assay [14] was inactive. Also, the AC50 was 8.84 µM (active) in assay [4], 45.4 µM (active) in assay [10] and 2.67 µM (active) in assay [11].
On to `CCOC=O`, for which the outcome in assay [1], in assay [2], in assay [3], in assay [4], in assay [5] and in assay [6] was inactive. Moreover, the result in assay [13], in assay [7], in [8], in assay [11] and in assay [12] was inactive.
As for `COC(=O)C(F)(F)C(F)(F)C(F)(F)C(F)(F)C(F)(F)F`, the outcome in [1], in assay [2], in assay [3], in assay [4], in assay [5] and in [6] was inactive. Also, the molecule was called inactive in [13], in assay [7], in [8], in [11] and in [12].
As to `CCCCCCCCCCCCOC(=O)c1cc(O)c(O)c(O)c1`, the molecule was classed as inactive in [1], in assay [2], in [3], in [6], in assay [9] and in assay [12]. The AC50 in assay [4] was 2.95 µM (active); in assay [5] it was 11.1 µM (active); in assay [13] it was 43.9 µM (active); in [10], 20.8 µM (active); in [11] it was 10.6 µM (active).
In the case of `C=Cc1ccc(O)c(OC)c1`, the molecule was called inactive in [1], in [2], in assay [3], in [5], in assay [6] and in assay [7]. The molecule was classed as inactive in assay [8], in assay [9] and in [12]. The AC50 in [4] was 6.89 µM (active); in assay [10], 8.33 µM (active); in assay [11], 70.3 µM (active).
In the case of `Brc1ccc(Oc2ccc(Br)cc2Br)cc1`, the outcome in assay [1], in assay [2], in assay [3], in [4], in assay [5] and in assay [6] was inactive. In addition, the call in [13] and in [10] was inactive.
